We go through 4 compounds from PubChem BioAssay (EPA / NIEHS).

Usually AC50 stands for the concentration at which the activity in the assay is half-maximal.

A short description of experiment [1]: ATG_PBREM_CIS: Attagene CIS-FACTORIAL HepG2 Assay for human Phenobarbital-responsive Enhancer Module (PBREM) (AID 2282955). The note with it: HepG2 PBREM cis-reporter, Attagene multiplexed transcription; actives raise or lower the signal. The method, boiled down: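 Readout: reporter mRNA, fluorescent RT-PCR fragments separated by capillary electrophoresis. System: HepG2 transiently transfected with cis-regulated reporter units. Exposure: 24 h. Analysis: bidirectional, DMSO baseline.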

Experiment [2] has as its target Paired box protein Pax-6 (Homo sapiens) (UniProt P26367). Nature of the experiment: ATG_Pax6_CIS: Attagene CIS-FACTORIAL HepG2 Assay for human Paired Box 6 (PAX6) (AID 2282956). The note with it: HepG2 CIS-FACTORIAL PAX6 reporter transcription, RNA readout; actives raise or lower the signal. In outline: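 Multiplexed cis-reporter HepG2 system; 24 h treatment; reporter mRNA read by RT-PCR/CE fluorescence; bidirectional fit vs DMSO.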

The nature of experiment [3]: ATG_PXRE_CIS: Attagene CIS-FACTORIAL HepG2 Assay for human Pregnane X Receptor Element (PXRE) (AID 2282957). The conditions noted are these: HepG2 Attagene CIS-FACTORIAL PXRE reporter, mRNA; actives raise or lower the signal. The method, boiled down:
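Transfect HepG2 with MRTUs (cis promoter elements); dose chemical, incubate 24 h; isolate RNA, RT with oligo(dT), PCR, 6-FAM label, HpaI cut, CE. Gain/loss fit vs DMSO.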

Experiment [4] can be described thus: ATG_PPRE_CIS: Attagene CIS-FACTORIAL HepG2 Assay for human Peroxisome Proliferator-activated Response Element (PPRE) (AID 2282958). The conditions noted are these: HepG2 PPRE cis-element reporter, Attagene transcription factor profiling; actives raise or lower the signal. The method, boiled down:
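After human HepG2 hepatoma cells were transiently transfected with cis-promoter reporter constructs, they were exposed to test chemicals for 24 hours. Reporter RNA was then reverse-transcribed, PCR-amplified, FAM-labeled, HpaI-digested and quantified by capillary electrophoresis.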

A short description of experiment [5]: ATG_RORE_CIS: Attagene CIS-FACTORIAL HepG2 Assay for human RAR-related Orphan Receptor Element (RORE) (AID 2282959). The note with it: HepG2 Attagene cis-factorial RORE reporter, mRNA; actives raise or lower the signal. The method, boiled down: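 Measured here: transcript induction of a cis-regulated reporter in HepG2 cells transiently transfected via FuGene 6. After 24 h, RNA was processed by RT-PCR and fluorescent capillary electrophoresis; DMSO defined baseline activity.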

Experiment [6] can be described thus: ATG_Sox_CIS: Attagene CIS-FACTORIAL HepG2 Assay for human SRY-box transcription factor (SOX) (AID 2282960). The note with it: HepG2 Attagene cis-factorial SOX reporter, mRNA; actives raise or lower the signal. In outline:
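Using transiently transfected HepG2 cells, reporter transcription driven by cis elements was assessed 24 h after dosing. Signal was fluorescence of capillary-separated RT-PCR products, with DMSO defining baseline activity.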

The target of experiment [7] is Transcription factor Sp1 (Homo sapiens) (UniProt P08047). In words: ATG_Sp1_CIS: Attagene CIS-FACTORIAL HepG2 Assay for human Specificity Protein 1 (Sp1) (AID 2282961). The note with it: HepG2 Sp1 cis-reporter transcription, actives raise or lower the signal. The method, boiled down:
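After transient transfection of HepG2 cells with cis-promoter reporter units and 24 h chemical treatment, reporter transcripts were quantified by RT-PCR and capillary electrophoresis fluorescence. Gain- and loss-of-signal fitted against DMSO.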

Experiment [8] in a line: ATG_SREBP_CIS: Attagene CIS-FACTORIAL HepG2 Assay for human Sterol Regulatory Element Binding (SREBP) (AID 2282962). The conditions noted are these: HepG2 Attagene cis-factorial SREBP reporter, mRNA; actives raise or lower the signal. In outline:
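mRNA induction of transfected cis-promoter reporters in HepG2 cells, 24 h post-dose. Detection: RT-PCR with 6-FAM-labelled products, HpaI digest, capillary electrophoresis. DMSO served as negative control and baseline.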

Experiment [9] deals with Signal transducer and activator of transcription 3 (Homo sapiens) (UniProt P40763). Nature of the experiment: ATG_STAT3_CIS: Attagene CIS-FACTORIAL HepG2 Assay for human Signal Transducer and Activator of Transcription 3 (STAT3) (AID 2282963). The conditions noted are these: HepG2, Attagene cis-factorial STAT3 reporter transcription; actives raise or lower the signal. The method, boiled down: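 Endogenous STAT3-responsive cis-element activity was read in transiently transfected HepG2 cells after 24 h treatment. Reporter transcripts were quantified via RT-PCR and capillary electrophoresis, with DMSO as negative control and bidirectional curve fitting.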

The nature of experiment [10]: ATG_TCF_b_cat_CIS: Attagene CIS-FACTORIAL HepG2 Assay for human T-Cell-Factor with beta-catenin (TCF/b-cat) (AID 2282965). The conditions noted are these: HepG2 TCF/beta-catenin cis-reporter transcription, actives raise or lower the signal. In outline:
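Endogenous TCF/LEF activity read as reporter transcript level via RT-PCR and capillary electrophoresis fluorescence in transfected HepG2, 24 h exposure; gain or loss of signal fitted against DMSO controls.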

Experiment [11] is described as follows: ATG_TAL_CIS: Attagene CIS-FACTORIAL HepG2 Assay for human TAL Basal Promoter (AID 2282966).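 Also: background control endpoint measuring basal TAL promoter reporter mRNA not a specific factor.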 The conditions noted are these: HepG2 Attagene cis-factorial TAL promoter reporter; actives raise or lower the signal. In outline:
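Fluorescence of labelled reporter cDNA fragments, resolved by capillary electrophoresis, gave the readout. Human HepG2 liver cells carried transiently transfected cis-element reporter units and were treated for 24 hours; activity was fitted bidirectionally against DMSO.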

A short description of experiment [12]: ATG_TGFb_CIS: Attagene CIS-FACTORIAL HepG2 Assay for human Transforming Growth Factor (TGF) (AID 2282967). The note with it: HepG2 Attagene CIS TGFb reporter, mRNA transcription; actives raise or lower the signal. In outline: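 Cells were dosed for 24 hours, after which total RNA was reverse-transcribed and reporter sequences amplified, labeled and sized by capillary electrophoresis. Activity was fitted in both directions against DMSO.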

Experiment [13] in a line: ATG_VDRE_CIS: Attagene CIS-FACTORIAL HepG2 Assay for human Vitamin D Receptor Element (VDRE) (AID 2282968). The note with it: HepG2 VDRE cis-reporter transcription, actives raise or lower the signal. In outline:
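Reporter mRNA induction, quantified by capillary electrophoresis of fluorescently labelled RT-PCR products, was read 24 h after dosing HepG2 cells carrying transiently transfected cis-regulated reporter units; gain or loss relative to DMSO.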

Experiment [14] concerns the target Nuclear receptor subfamily 1 group I member 3 (Homo sapiens) (UniProt Q14994). In words: ATG_CAR_TRANS: Attagene TRANS-FACTORIAL HepG2 Assay for human Constitutive Androstane Receptor (CAR) (AID 2282969; active = hit-call score of the fitted dose curve at least 0.9, where 1 is the maximum;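 also: activators raise reporter mRNA above DMSO so AC50 marks induction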). The conditions noted are these: HepG2 Attagene TRANS-FACTORIAL CAR reporter. The method, boiled down:
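Readout is reporter mRNA induction, quantified by fluorescent primer extension and capillary electrophoresis after RT-PCR. Cells were HepG2 transiently carrying chimeric NR-Gal4 constructs with GAL4-UAS reporters, treated for 24 h; activity scored upward from DMSO.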

Experiment [15] has as its target Steroid hormone receptor ERR1 (Homo sapiens) (UniProt P11474). Nature of the experiment: ATG_ERRa_TRANS: Attagene TRANS-FACTORIAL HepG2 Assay for human Estrogen-Related Receptor alpha (ERRa) (AID 2282971; active = hit-call score of the fitted dose curve at least 0.9, where 1 is the maximum). The conditions noted are these: HepG2 Attagene TRANS reporter, ERRa transactivation. The method, boiled down: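 Reporter transcript induction was quantified by RT-PCR and capillary electrophoresis of FAM-labelled, HpaI-cut products after 24 h treatment of HepG2 cells carrying transiently transfected GAL4-UAS reporter units and an exogenous ERRa-Gal4 fusion; activity scored as increase over DMSO.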

For experiment [16], the target named is X-box-binding protein 1 (Homo sapiens) (UniProt P17861). Nature of the experiment: ATG_Xbp1_CIS: Attagene CIS-FACTORIAL HepG2 Assay for human X-box Binding Protein 1 (XBP1) (AID 2282972). The conditions noted are these: HepG2 XBP1 cis-element reporter, Attagene multiplex; actives raise or lower the signal. In outline:
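Fluorescence-labelled cDNA fragments from reporter transcripts, separated by capillary electrophoresis, give the signal. Source: HepG2 cells transfected with promoter-driven reporter units, harvested 24 h post-dose. DMSO served as reference for bidirectional curve fitting.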

Experiment [17] is described as follows: ATG_GAL4_TRANS: Attagene TRANS-FACTORIAL HepG2 Assay for GAL4 (Internal Marker) (AID 2282976; active = hit-call score of the fitted dose curve at least 0.9, where 1 is the maximum). The note with it: HepG2 Attagene TRANS GAL4 internal marker reporter. The method, boiled down: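 First, HepG2 cells were transfected with reporter units under GAL4-UAS control. Next, they were treated with chemical for 24 h. Finally, RNA was reverse-transcribed, PCR-amplified, FAM-labelled and resolved by capillary electrophoresis, with induction scored against DMSO.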

The nature of experiment [18]: ATG_M_19_TRANS: Attagene TRANS-FACTORIAL HepG2 Assay for M19 Transcription Factor (Internal Marker) (AID 2282974; active = hit-call score of the fitted dose curve at least 0.9, where 1 is the maximum). The conditions noted are these: HepG2 Attagene TRANS-FACTORIAL M19 internal marker reporter. In outline: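 Gain-of-signal in reporter mRNA, relative to DMSO, was scored from capillary electrophoresis fluorescence. HepG2 cells carried transiently transfected multiple reporter transcription units and were incubated with test chemicals for 24 h.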

A short description of experiment [19]: ATG_TA_CIS: Attagene CIS-FACTORIAL HepG2 Assay for human TA Basal Promoter (AID 2282964). The conditions noted are these: HepG2 Attagene CIS-factorial TA basal promoter reporter; actives raise or lower the signal. In outline:
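Steps: transfect HepG2 with MRTUs; dose 24 h; isolate RNA, DNase-treat, reverse-transcribe; PCR and FAM-label reporter cDNA; digest with HpaI 2h at 37 C; run capillary electrophoresis. Activity fitted both directions against DMSO.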

The target of experiment [20] is Estrogen receptor (Homo sapiens) (UniProt P03372). In words: ATG_ERa_TRANS: Attagene TRANS-FACTORIAL HepG2 Assay for human Estrogen Receptor alpha (ERa) (AID 2282970; active = hit-call score of the fitted dose curve at least 0.9, where 1 is the maximum). The note with it: HepG2 Attagene TRANS ERa GAL4 reporter, mRNA. The method, boiled down:
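Human liver HepG2, transient transfection of multiple GAL4-UAS reporter units; TRANS format (exogenous NR-Gal4 chimera). 24 h dosing. Readout: reporter mRNA, RT-PCR, 6-FAM primer extension, HpaI digest, capillary electrophoresis. Positive direction vs DMSO.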

Inconclusive results are not listed. Calls of active or inactive are those of the source. The calls were made as follows, unless noted: active = hit-call score of the fitted dose curve at least 0.9, where 1 is the maximum; inactive = score below 0.9.

X-box-binding protein 1 (Homo sapiens), sequence (P17861 whole entry, looked up, the tested form may be a part): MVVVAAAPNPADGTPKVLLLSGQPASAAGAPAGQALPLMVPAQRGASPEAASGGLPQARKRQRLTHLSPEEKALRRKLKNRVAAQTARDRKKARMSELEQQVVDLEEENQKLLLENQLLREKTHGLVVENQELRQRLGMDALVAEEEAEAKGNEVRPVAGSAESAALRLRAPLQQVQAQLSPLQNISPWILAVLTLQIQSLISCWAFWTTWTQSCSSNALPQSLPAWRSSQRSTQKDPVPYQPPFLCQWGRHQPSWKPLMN
Transcription factor Sp1 (Homo sapiens), sequence (P08047 whole entry, looked up): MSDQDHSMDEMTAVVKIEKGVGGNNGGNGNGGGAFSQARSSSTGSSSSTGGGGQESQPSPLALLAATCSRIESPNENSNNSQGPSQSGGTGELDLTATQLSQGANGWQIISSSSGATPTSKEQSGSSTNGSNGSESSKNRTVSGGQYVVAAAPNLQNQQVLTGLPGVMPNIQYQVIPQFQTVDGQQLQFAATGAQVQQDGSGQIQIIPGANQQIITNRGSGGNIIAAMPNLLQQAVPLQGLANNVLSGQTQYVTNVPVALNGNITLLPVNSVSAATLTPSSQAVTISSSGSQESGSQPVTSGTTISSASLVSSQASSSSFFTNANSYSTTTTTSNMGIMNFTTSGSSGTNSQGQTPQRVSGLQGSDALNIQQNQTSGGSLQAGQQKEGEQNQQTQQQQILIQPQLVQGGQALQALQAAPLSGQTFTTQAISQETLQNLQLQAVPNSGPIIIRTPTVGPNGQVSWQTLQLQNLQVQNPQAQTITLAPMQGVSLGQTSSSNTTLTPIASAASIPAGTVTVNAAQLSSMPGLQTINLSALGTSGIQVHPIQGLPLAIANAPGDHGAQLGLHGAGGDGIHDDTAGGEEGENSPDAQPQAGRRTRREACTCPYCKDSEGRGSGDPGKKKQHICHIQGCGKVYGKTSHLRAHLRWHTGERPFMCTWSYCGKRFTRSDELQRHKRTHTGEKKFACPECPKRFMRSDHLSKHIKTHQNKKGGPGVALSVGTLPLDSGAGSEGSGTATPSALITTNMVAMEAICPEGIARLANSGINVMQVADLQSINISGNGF
Paired box protein Pax-6 (Homo sapiens), sequence (P26367 whole entry, looked up): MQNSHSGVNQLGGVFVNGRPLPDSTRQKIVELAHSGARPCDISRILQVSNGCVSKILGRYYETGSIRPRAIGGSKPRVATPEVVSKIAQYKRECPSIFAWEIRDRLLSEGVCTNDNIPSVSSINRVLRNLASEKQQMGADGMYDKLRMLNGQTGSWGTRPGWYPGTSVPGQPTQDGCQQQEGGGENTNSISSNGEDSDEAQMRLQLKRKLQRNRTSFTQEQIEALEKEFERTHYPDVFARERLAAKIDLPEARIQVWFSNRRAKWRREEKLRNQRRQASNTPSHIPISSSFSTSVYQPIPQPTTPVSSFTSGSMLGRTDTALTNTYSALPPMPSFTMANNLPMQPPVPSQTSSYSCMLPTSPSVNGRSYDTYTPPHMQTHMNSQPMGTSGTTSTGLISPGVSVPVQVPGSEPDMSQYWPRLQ
Signal transducer and activator of transcription 3 (Homo sapiens), sequence (P40763 whole entry, looked up): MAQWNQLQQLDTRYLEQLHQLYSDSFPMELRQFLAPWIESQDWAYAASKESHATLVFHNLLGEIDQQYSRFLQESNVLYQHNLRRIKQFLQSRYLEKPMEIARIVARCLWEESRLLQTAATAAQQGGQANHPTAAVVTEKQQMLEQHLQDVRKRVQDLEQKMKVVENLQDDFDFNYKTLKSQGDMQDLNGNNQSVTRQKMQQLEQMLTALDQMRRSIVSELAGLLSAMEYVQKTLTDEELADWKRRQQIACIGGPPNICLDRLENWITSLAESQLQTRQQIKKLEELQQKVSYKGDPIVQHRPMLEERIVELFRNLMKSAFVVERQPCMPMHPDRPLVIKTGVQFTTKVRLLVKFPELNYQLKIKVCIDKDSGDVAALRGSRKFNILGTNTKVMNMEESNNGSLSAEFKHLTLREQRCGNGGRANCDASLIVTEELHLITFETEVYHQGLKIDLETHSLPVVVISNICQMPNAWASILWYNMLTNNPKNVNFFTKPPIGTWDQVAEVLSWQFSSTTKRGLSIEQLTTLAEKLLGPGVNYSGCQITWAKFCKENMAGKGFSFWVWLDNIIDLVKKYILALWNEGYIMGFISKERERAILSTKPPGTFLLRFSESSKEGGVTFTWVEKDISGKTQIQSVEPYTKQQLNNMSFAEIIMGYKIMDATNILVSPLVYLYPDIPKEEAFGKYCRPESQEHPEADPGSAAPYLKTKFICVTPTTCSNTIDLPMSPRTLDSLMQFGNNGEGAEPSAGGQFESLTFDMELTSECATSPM
Nuclear receptor subfamily 1 group I member 3 (Homo sapiens), sequence (Q14994 whole entry, looked up, the tested form may be a part): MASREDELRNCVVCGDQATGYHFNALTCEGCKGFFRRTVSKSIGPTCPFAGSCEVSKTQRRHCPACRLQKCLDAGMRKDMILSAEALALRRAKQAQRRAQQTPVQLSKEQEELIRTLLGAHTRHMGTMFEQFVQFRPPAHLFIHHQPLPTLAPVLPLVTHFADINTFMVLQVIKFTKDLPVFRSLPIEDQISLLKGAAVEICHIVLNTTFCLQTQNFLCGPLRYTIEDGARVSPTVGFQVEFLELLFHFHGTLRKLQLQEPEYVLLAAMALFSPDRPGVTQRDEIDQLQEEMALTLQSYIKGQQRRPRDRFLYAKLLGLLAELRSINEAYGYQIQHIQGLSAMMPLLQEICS
Estrogen receptor (Homo sapiens), sequence (P03372 whole entry, looked up, the tested form may be a part): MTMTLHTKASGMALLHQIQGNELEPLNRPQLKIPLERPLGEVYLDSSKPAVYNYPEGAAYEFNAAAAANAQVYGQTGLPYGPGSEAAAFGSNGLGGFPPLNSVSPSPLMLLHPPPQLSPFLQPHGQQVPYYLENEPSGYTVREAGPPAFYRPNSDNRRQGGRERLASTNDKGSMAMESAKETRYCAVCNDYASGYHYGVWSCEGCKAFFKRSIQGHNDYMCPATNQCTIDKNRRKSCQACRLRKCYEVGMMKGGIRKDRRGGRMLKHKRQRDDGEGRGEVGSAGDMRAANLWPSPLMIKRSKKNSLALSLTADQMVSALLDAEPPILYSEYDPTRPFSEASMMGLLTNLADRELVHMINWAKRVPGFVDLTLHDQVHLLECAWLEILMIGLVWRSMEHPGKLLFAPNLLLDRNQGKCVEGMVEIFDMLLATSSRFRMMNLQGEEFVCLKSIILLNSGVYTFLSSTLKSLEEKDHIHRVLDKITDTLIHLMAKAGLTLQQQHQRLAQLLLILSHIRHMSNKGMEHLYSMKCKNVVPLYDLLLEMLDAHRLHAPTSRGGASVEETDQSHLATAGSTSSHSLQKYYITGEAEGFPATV
Steroid hormone receptor ERR1 (Homo sapiens), sequence (P11474 whole entry, looked up, the tested form may be a part): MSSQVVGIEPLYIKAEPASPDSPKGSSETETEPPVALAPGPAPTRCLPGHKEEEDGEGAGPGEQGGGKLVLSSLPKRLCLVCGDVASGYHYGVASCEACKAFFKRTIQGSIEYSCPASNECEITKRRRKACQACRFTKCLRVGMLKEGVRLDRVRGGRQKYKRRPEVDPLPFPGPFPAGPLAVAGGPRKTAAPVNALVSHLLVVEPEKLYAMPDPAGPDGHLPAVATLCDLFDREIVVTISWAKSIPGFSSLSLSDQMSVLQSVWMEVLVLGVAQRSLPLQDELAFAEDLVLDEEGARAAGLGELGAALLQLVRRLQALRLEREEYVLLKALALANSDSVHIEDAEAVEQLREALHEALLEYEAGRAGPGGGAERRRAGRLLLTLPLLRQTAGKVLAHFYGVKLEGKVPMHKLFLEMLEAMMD

In the case of `O=C(O)CCC(F)(F)C(F)(F)C(F)(F)F`, the outcome in [1], in [2], in [3], in experiment [4], in experiment [5] and in experiment [6] was inactive. For the same compound, the compound was classed as inactive in [7], in [8], in experiment [9], in experiment [10], in [11] and in experiment [12]. Further, the outcome in experiment [13], in [14], in experiment [15], in experiment [16] and in [17] was inactive.

In the case of `CC(=O)C=O`, the result in [1], in [2], in experiment [3], in experiment [4], in [5] and in [6] was inactive. In addition, the outcome in experiment [7], in experiment [8], in [9], in experiment [10], in [11] and in experiment [12] was inactive. Further, the compound was called inactive in experiment [13], in experiment [16], in [18] and in experiment [17].

Take `CCN=c1cc2oc3cc(NCC)c(C)cc3c(-c3ccccc3C(=O)OCC)c-2cc1C`: the outcome in experiment [1], in [3], in experiment [9], in experiment [11], in [12] and in [13] was inactive. Moreover, the concentration at half-maximal activity (AC50) in experiment [2] was 8.69 µM (active); in experiment [4], 17 µM (active); in [6] it was 15.9 µM (active); in experiment [7] it was 9.7 µM (active); in experiment [8], 15.5 µM (active); in [19] it was 11.1 µM (active). For the same compound, the AC50 in experiment [10] was 7.34 µM (active); in experiment [16], 11.1 µM (active).

As to `CC(C)(C)c1cc(CCC(=O)NCCCCCCNC(=O)CCc2cc(C(C)(C)C)c(O)c(C(C)(C)C)c2)cc(C(C)(C)C)c1O`, the result in [1], in [2], in [4], in experiment [5], in experiment [6] and in experiment [7] was inactive. Also, the compound was called inactive in [8], in [9], in experiment [10], in [11], in experiment [12] and in experiment [20]. Besides, the call in experiment [16] and in [17] was inactive. In addition, the AC50 in experiment [3] was 0.169 µM (active); in [13] it was 0.811 µM (active).
